# Records with an inconclusive call do not appear. A call without a number means that no potency is given here. Calls of active or inactive are those of the source. Unless noted, calls come from the whole dose curve; as a rule, active = well fitted curve in the direction sought with a large enough effect; inconclusive = small, poorly fitted or top-dose-only effect, or another doubt; inactive = no such curve, though single readings can be large; an effect the other way counts as inactive or inconclusive.
# Key:
# [1] = molecular target: Mitogen-activated protein kinase 10 (Mus musculus) (UniProt Q61831); assay: JNK3 AlphaScreen Assay (AID 530; active = well fitted curve in either direction with a large enough effect, not every such curve was filed as active;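 note: kinase came from lysate of stimulated human HepG2 cells; signal reports phosphorylation of biotinylated GST-cJun 1-79 at Ser73 with 10 µM ATP; series mostly up to about 57 µM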)
# Summary of the method: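 Phosphorylation of biotinylated GST-cJun(1-79) at Ser73 is measured by AlphaScreen proximity luminescence. Enzyme is JNK3 in HepG2 lysates activated with interleukin-1beta and tumor necrosis factor alpha; ATP is 10 uM final.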
# [2] = molecular target: Cytochrome P450 3A4 (Homo sapiens) (UniProt P08684); assay: qHTS Assay for Inhibitors and Substrates of Cytochrome P450 3A4 (AID 884); note: nearly all actives have a fitted effect of over 50% in size; note: potency is the fitted concentration of half-maximal effect
# Chain of Cytochrome P450 3A4 (Homo sapiens) (P08684 whole entry, looked up): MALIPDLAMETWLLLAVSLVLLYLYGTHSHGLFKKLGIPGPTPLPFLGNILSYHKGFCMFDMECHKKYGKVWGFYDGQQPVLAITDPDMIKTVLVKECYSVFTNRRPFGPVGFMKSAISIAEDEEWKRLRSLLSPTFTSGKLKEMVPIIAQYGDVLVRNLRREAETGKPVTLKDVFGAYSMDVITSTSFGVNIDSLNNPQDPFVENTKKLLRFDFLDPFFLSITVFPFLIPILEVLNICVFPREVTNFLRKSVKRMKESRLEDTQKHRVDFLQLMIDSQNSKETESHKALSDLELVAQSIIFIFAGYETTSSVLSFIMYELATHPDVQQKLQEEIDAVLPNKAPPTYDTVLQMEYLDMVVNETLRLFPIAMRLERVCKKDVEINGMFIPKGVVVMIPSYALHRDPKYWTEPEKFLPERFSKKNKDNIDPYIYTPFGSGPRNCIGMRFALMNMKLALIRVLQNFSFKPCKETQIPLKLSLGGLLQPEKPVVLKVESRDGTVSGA
# Summary of the method: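 Luminescent readout of luciferin produced by CYP3A4 (20 nM) dealkylation of Luciferin-PPXE, 25 uM (its KM). NADPH-driven reaction ran 60 min at RT after 10 min compound preincubation; data scaled to 57 uM ketoconazole as 100% inhibition.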
# [3] = molecular target: 3',5'-cyclic-AMP phosphodiesterase 4B (Homo sapiens) (UniProt Q07343); assay: qHTS Assay for Inhibitors of PDE-IV (AID 607; active = well fitted activation curve with a large enough effect in the main read-out, with a control signal flat, not every such curve was filed as active)
# Chain of 3',5'-cyclic-AMP phosphodiesterase 4B (Homo sapiens) (Q07343 whole entry, looked up): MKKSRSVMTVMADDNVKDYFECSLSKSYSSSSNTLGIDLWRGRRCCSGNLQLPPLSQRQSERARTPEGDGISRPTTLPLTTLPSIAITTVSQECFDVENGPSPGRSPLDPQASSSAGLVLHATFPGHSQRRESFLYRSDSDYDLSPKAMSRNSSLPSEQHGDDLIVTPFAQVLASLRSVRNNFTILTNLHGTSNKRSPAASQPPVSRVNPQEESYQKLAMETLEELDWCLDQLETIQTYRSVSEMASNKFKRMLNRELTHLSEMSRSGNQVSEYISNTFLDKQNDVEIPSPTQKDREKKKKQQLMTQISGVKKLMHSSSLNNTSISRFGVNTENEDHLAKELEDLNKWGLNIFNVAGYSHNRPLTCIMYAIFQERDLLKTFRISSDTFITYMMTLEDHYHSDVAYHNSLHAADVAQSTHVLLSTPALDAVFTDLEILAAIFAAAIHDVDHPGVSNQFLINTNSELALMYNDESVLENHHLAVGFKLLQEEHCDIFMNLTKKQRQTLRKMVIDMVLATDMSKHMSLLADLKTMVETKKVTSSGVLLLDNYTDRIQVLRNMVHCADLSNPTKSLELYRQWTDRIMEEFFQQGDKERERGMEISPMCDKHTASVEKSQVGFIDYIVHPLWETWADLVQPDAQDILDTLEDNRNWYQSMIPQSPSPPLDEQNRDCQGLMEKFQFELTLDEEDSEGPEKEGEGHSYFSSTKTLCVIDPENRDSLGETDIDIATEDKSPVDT
# Summary of the method: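 ACTOne HEK293 cells carry a modified cAMP-gated CNG channel and express endogenous PDE4; plated 1000 cells/well, compounds up to 22.9 uM final. Membrane-potential dye fluorescence (ex 535/em 590) was read; parental cells received 10 uM forskolin + 100 uM RO 20-1724.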
# [4] = molecular target: Cytochrome P450 3A4 (Homo sapiens) (UniProt P08684); assay: qHTS Assay for Activators of Cytochrome P450 3A4 (AID 885); note: nearly all actives have a fitted effect of over 65% in size
# Summary of the method: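 CYP3A4 activity: Luciferin-PPXE O-dealkylation, 25uM substrate, 200mM KPO4, RT throughout. Read-out is luciferase luminescence; higher values reflect activation.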
# [5] = molecular target: Cytochrome P450 2C19 (Homo sapiens) (UniProt P33261); assay: qHTS Assay for Inhibitors and Substrates of Cytochrome P450 2C19 (AID 899); note: potency is the fitted concentration of half-maximal effect; nearly all actives have a fitted effect of over 60% in size
# Chain of Cytochrome P450 2C19 (Homo sapiens) (P33261 whole entry, looked up): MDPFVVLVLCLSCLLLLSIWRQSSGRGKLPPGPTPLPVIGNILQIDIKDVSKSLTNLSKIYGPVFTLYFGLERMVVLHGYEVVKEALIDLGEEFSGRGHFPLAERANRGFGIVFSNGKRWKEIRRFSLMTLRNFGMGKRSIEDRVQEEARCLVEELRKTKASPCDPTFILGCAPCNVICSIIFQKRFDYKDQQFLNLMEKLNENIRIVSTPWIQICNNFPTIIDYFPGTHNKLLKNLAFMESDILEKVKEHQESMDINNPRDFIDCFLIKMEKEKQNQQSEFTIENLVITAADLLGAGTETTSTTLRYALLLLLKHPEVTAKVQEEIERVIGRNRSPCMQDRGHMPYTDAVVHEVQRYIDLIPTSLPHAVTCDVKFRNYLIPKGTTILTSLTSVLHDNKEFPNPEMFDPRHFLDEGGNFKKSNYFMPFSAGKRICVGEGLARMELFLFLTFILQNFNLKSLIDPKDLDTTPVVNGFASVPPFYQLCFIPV
# Summary of the method: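 NADPH-dependent conversion of Luciferin-H EGE (10uM, at KM) by 5nM enzyme in 50mM KPO4, 60 min at 37C following 10 min compound preincubation. Stopped with luciferin detection buffer; luminescence read after 20 min.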
# [6] = molecular target: Cytochrome P450 2C9 (Homo sapiens) (UniProt P11712); assay: qHTS Assay for Inhibitors and Substrates of Cytochrome P450 2C9 (AID 883); note: potency is the fitted concentration of half-maximal effect; nearly all actives have a fitted effect of over 60% in size
# Chain of Cytochrome P450 2C9 (Homo sapiens) (P11712 whole entry, looked up): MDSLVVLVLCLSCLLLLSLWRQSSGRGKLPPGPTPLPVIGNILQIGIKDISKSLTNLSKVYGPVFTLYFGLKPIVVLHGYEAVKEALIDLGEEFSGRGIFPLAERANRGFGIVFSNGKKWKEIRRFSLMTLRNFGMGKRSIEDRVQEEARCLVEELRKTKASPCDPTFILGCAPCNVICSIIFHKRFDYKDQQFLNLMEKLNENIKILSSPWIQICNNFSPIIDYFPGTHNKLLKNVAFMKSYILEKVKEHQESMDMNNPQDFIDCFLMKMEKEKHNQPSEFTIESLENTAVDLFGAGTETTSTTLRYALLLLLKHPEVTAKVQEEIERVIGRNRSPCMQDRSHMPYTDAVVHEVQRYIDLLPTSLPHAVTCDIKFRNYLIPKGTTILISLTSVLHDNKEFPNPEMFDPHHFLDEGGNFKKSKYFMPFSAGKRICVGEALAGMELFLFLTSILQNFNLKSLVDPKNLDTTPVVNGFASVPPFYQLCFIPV
# Summary of the method: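 A luminogenic readout tracked human CYP2C9 (10nM) converting deoxyluciferin (100uM, at KM) in 25mM KPO4 during 60 min at 37C with regenerated NADPH. Values normalized to 57uM sulphaphenazole as complete inhibition.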
smiles,measurement,setting,value
CC(=O)N1[C@H](Cc2ccccc2)C=C[C@]1(C)C(=O)NCc1ccccn1,outcome,[1],inactive
same,Potency,[2],inactive
C[C@@H]1C=C[C@](Cc2ccccc2)(C(=O)O)N1C(=O)c1ccccc1,outcome,[1],inactive
same,Potency,[2],inactive
COC(=O)[C@@]1(Cc2ccc(OC)cc2)[C@H]2c3cc(C(=O)N(C)C)n(Cc4ccc(Cl)c(C(F)(F)F)c4)c3C[C@H]2CN1C(=O)c1ccccc1,outcome,[1],inactive
same,outcome,[3],inactive
COCCNC(=O)[C@H](C)[C@@H]1C[C@@]1(C)[C@@H](NC(=O)OCc1ccccc1)c1ccccc1,outcome,[1],inactive
same,outcome,[3],inactive
same,Potency,[2],7.94 µM (active)
same,Potency,[4],inactive
same,Potency,[5],3.16 µM (active)
C[C@H]1C2=C3C(CC[C@H]4C(OCc5ccc(F)cc5C(F)(F)F)OC[C@](C)([C@@H]34)N(C(=O)OC(C)(C)C)C2)C2COC(=O)OCC21 (stereo partly specified),outcome,[1],inactive
same,outcome,[3],inactive
same,Potency,[4],inactive
COCCNC(=O)[C@H](C)[C@H]1C[C@]1(C)[C@H](NC(=O)OCc1ccccc1)c1ccccc1,outcome,[1],inactive
same,outcome,[3],inactive
same,Potency,[2],3.16 µM (active)
same,Potency,[4],inactive
CC(=O)N1C2(C=CC1(C)C(=O)NCc1ccc(C)o1)CCCCC2 (stereo unspecified),outcome,[1],inactive
same,Potency,[2],inactive
COC(=O)[C@@]1(Cc2ccc(OC)cc2)[C@H]2c3cc(C(=O)N(C)C)n(CCO)c3C[C@H]2CN1C(=O)c1ccccc1,outcome,[1],inactive
same,outcome,[3],inactive
C=C(CC1([C@@H](NP(=O)(c2ccccc2)c2ccccc2)[C@H]2C[C@@H]2CCCC)CC1)c1ccccc1,outcome,[1],inactive
same,outcome,[3],inactive
same,Potency,[2],1.58 µM (active)
same,Potency,[4],inactive
COC(=O)[C@@]1(Cc2ccc(F)cc2)[C@H]2c3cc(C(=O)N(C)C)n(CCc4ccc(O)c(O)c4)c3C[C@H]2CN1C(=O)c1ccccc1,outcome,[1],inactive
same,outcome,[3],inactive
CC(Cc1ccccc1)C(=O)N(C)Cc1ccccc1 (stereo unspecified),outcome,[1],inactive
same,Potency,[2],inactive
COCCNC(=O)C1(CC(C)C)C=CCN1C(C)=O (stereo unspecified),outcome,[1],inactive
same,Potency,[2],inactive
COC(=O)[C@@]1(Cc2ccc(F)cc2)[C@H]2c3cc(C(=O)N4CCCC4)n(CCc4c[nH]c5ccc(OC)cc45)c3C[C@H]2CN1C(=O)c1ccccc1,outcome,[1],inactive
same,outcome,[3],inactive
same,Potency,[6],7.94 µM (active)
same,Potency,[4],inactive
same,Potency,[5],7.94 µM (active)
COC(=O)[C@@]1(Cc2ccc(OC)cc2)[C@H]2c3cc(C(=O)N4CCCC4)n(CCc4c[nH]c5ccccc45)c3C[C@H]2CN1C(=O)c1ccccc1,outcome,[1],inactive
same,outcome,[3],inactive
CNC(=O)[C@@]1(C)C=C[C@@H](Cc2ccccc2)N1C(C)=O,outcome,[1],inactive
same,Potency,[2],inactive

# Source: PubChem BioAssay (NCATS)
